Rows were chosen to be rich in hits. Some 7.4% of all compounds tested hit in one or more screens of this group.
NPC1 promoter act = qHTS Assay for NPC1 Promoter Activators; Huh7 NPC1 promoter luciferase reporter, 24 h; Potency, µM (titrated, usually from 9.22 µM), actives largely listed as activators; hit rate 2.4% among 320,000; AID 485313, 2010; further: nearly all actives have a fitted effect of over 60% in size
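Readout is luciferase luminescence, reflecting NPC1 promoter activation in stably transfected Huh7 cells after 24 h compound exposure at 37 °C in reduced-serum medium with 10% FBS.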
KinaseGlo FLuc = Counterscreen for Luciferase (Kinase-Glo TM) Inhibition. hit rate 0.28% among 200,000. Potency, µM (highest dose often 38.3 µM), hits mostly inhibitors. Luciferin 4-monooxygenase (Photuris pensylvanica), Q27757. Kinase-Glo luciferase, ATP luminescence, 8 min; further: nearly all actives have a fitted effect of over 60% in size
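Compound is pinned into ATP-containing buffer (10 uM ATP, imidazole pH 7.2, 7 mM MgCl2). Kinase-Glo luciferase reagent is then added. Light output is recorded following an 8-min room-temperature incubation.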
FLuc modulator = qHTS profiling assay for firefly luciferase inhibitor/activator using purifed enzyme and Km concentrations of substrates (counterscreen for miR-21 project); Potency, µM (top dose mostly 57.5 µM), most hits filed as inhibitors; purified FLuc, Km substrates, luminescence inhibition; hit rate 6.9% among 360,000; Luciferin 4-monooxygenase (Photinus pyralis), P08659; AID 588342, 2011; further: nearly all actives have a fitted effect of over 55% in size
Target sequence (P08659 whole entry, looked up): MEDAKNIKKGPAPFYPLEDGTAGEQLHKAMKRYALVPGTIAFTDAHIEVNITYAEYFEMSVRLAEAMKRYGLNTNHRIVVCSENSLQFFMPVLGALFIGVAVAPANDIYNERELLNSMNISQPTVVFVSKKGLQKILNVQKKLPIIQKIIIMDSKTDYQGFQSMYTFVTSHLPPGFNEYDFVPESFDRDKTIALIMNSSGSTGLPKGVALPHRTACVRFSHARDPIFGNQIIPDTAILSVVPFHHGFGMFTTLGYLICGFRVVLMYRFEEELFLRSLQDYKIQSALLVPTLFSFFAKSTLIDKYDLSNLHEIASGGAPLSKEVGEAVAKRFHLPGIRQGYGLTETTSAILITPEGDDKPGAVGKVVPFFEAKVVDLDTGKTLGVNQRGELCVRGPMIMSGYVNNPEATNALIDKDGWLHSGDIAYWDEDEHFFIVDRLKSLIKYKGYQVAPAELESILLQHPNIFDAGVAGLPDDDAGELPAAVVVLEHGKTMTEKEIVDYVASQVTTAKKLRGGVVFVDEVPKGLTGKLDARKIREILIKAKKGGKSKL
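Purified P. pyralis luciferase, 10 nM final, with Km-level 10 uM D-luciferin and 10 uM ATP in 50 mM Tris acetate pH 7.5, 10 mM Mg acetate, 0.01% Tween-20, 0.05% BSA; 6-point qHTS titration about 60 µM downward; luminescence read.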
Rab9 prom act = qHTS Assay for Rab9 Promoter Activators | AID 485297, 2010 | hit rate 2.8% among 320,000 | Huh7 Rab9 promoter-luciferase reporter, luminescence, 24 h | Potency, µM (doses to about 9.22 µM), most hits filed as activators; further: nearly all actives have a fitted effect of over 60% in size
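Huh7 cells stably carrying a Rab9 promoter-luciferase reporter, 1500 cells per well in OP-MEM I with 10% FBS, treated with compound 24 hours at 37C. Luciferase activity read by luminescence after 10 minutes with Amplite reagent.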
ELG1 genotox = qHTS screen for small molecules that induce genotoxicity in human embryonic kidney (HEK293T) cells expressing luciferase-tagged ELG1. hit rate 1.3% among 330,000. HEK293T ELG1-luciferase reporter, luminescence, 16 h. Potency, µM (top dose mostly 46 µM), usual class: activators; further: nearly all actives have a fitted effect of over 60% in size
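16 hr compound incubation (37 °C, 5% CO2) of HEK293T cells carrying luciferase-tagged ELG1; luciferase then measured by ONE-Glo luminescence after 30 min at RT.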
SMN2 splice enh = qHTS Assay for Enhancers of SMN2 Splice Variant Expression; HEK293 SMN2-luciferase splicing reporter, luminescence, 30-36 h; hit rate 2.8% among 210,000; Potency, µM (series often up to 46.1 µM), actives largely listed as activators; AID 1458, 2008; further: nearly all actives have a fitted effect of over 55% in size
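HEK293 cells carry an SMN2 […]–luciferase reporter in which exon 7 inclusion puts luciferase in frame. Cells were plated 10-12 h before compound addition, then incubated 30-36 h at 37C. ONE-Glo luminescence was read; sodium butyrate at 4.5 mM final served as control.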
Numbers stand for hits; – = inactive; ? = inconclusive; · = not tested or not shown; [ ] = remark or other dose. The call rests on the fitted dose curve; in most records, active means well fitted curve in the direction sought with a large enough effect; inconclusive means small, poorly fitted or top-dose-only effect, or another doubt; inactive means no such curve, though single readings can be large; an effect the other way counts as inactive or inconclusive.

SMILES	NPC1 promoter act	KinaseGlo FLuc	FLuc modulator	Rab9 prom act	ELG1 genotox	SMN2 splice enh
O=C1C(Cl)=C(NC2CCCCC2)C(=O)N1c1ccc(Cl)cc1	–	–	4.8µM	–	?	?
CC(C)Cc1cc(C(=O)Nc2cc(Cl)ccc2Cl)no1	–	–	?	–	–	–
CCC(=O)Nc1cc(NC(=O)CSc2ncc(-c3ccc(F)cc3)n2Cc2ccco2)ccc1C	2.8µM	–	12µM	?	18µM	–
COc1ccc(N=c2oc3ccc(OC)cc3cc2-c2nc3ccccc3[nH]2)cc1	·	–	?	·	·	?
COc1cc(-c2c(C#N)c(N)nc3[nH]c(=S)[nH]c(=O)c23)ccc1O	–	·	–	–	–	·
Cc1ccccc1CSc1ccc(-c2ccc3c(c2)OCO3)nn1	–	–	7.6µM	?	?	·
Cc1[nH]c2ccccc2c1C(=O)COC(=O)C1CC(=O)N(Cc2ccccc2)C1 (stereo not drawn)	–	–	–	–	–	–
COC(=O)C1=CN(c2cccc(Cl)c2)C=C(C(=O)OC)C1c1cccc(OC)c1	–	·	–	–	–	·
CCCCN(CCCNC(=O)c1cc(Nc2ccc(OC)c(OC)c2)nc2ccccc12)c1ccccc1	·	·	?	·	·	–
CCOC(=O)c1ccc2[nH]c3ccccc3c2c1	–	–	19µM	?	–	?
O=C(NC(=S)Nc1nc2c(s1)CCCC2)c1ccccc1	3.98µM	–	3.38µM	?	5.17µM	2µM
CCOc1ccc(-c2nc(CSCC(=O)N3CCN(C(=O)c4ccco4)CC3)c(C)o2)cc1	–	–	19µM	–	–	–
Cc1ccc(NC(=O)NCc2c(C)nn(C)c2C)cc1Cl	?	–	24µM	4µM	?	16µM
CC(=O)Oc1cccc(NC(=O)c2ccc3c(c2)C(=O)N(CC(C)C)C3=O)c1	–	·	11µM	–	?	·
CCCN(C(=O)c1cc(S(=O)(=O)N2CCc3ccccc32)cn1C)c1ccc(OCC)cc1	·	·	–	·	·	·
O=C(c1cc(-c2ccc(Cl)cc2)on1)N1CCOCC1	0.4µM	–	2.7µM	1µM	0.92µM	3.2µM
COc1ccc(C(CC(=O)Nc2nccs2)C(C)C)cc1 (stereo not drawn)	–	·	–	–	–	·
O=C(Nc1ccccc1C(=O)Nc1ccncc1)c1ccccc1	–	·	–	–	–	·
CC(=O)N1CCN(c2nc3ccc(Br)cc3s2)CC1	3.2µM	·	15µM	?	?	·
Cc1noc(-c2ccc(-c3noc(-c4ccc(C(F)(F)F)cc4)n3)cc2)n1	·	·	–	·	·	·
O=C(Nc1ccccc1Cl)c1ccc(-c2ccccn2)s1	2µM	·	3.38µM	1.41µM	?	·
O=C(NC(=S)Nc1ccc(Cl)cn1)C12CC3CC(CC(C3)C1)C2	?	–	11µM	?	–	–
O=C(Nc1scc(-c2ccccc2)c1C(=O)O)c1ccccc1F	–	·	27µM	–	–	·
O=C(COC(=O)c1cccnc1SCC(=O)NCc1ccccc1)NCc1ccccc1	–	–	2.7µM	–	–	–
COc1ccc(-n2nc(C(=O)NCC(=O)N3CCN(c4ccccn4)CC3)c3ccccc3c2=O)cc1	?	–	1.2µM	?	–	?
SMILES	NPC1 promoter act	KinaseGlo FLuc	FLuc modulator	Rab9 prom act	ELG1 genotox	SMN2 splice enh
O=C1NC(Cc2ccc(O)cc2)c2nc3ccc(Cl)cc3c(=O)n2-c2ccc(Cl)cc21 (stereo not drawn)	·	·	·	·	–	·
O=C(Nc1ccc(F)cc1F)c1ccc(-n2cnnc2)cc1	·	·	–	·	·	·
CCC(C)N(C(=O)Cn1c(=O)cnc2ccccc21)C1CCS(=O)(=O)C1 (stereo not drawn)	–	·	–	–	–	·
O=C(N/C(=C\c1ccco1)C(=O)N1CCCC(CO)C1)c1ccccc1 (stereo not drawn)	–	·	–	–	–	·
COc1ccc(-n2nc(C(=O)NCC(=O)N3CCCCC3)c3ccccc3c2=O)cc1	–	·	3.01µM	–	–	·
CC(C)(C)C(=O)Nc1cc2nn(-c3ccccc3)nc2cc1Cl	–	–	0.076µM	–	?	–
CCc1c(C)nc2nncn2c1Nc1ccc(Cl)cc1	·	·	–	·	·	–
CC(C)Cc1ccc(S(=O)(=O)N2CCC(c3ccncc3)CC2)cc1	·	·	–	·	·	·
NCCC[C@@H](CC(=O)N[C@@H]1CCCC[C@H]1C(=O)N[C@H](CC(=O)N[C@@H](CCC(=O)O)CC(=O)O)Cc1ccccc1)NC(=O)C[C@H](CO)NC(=O)[C@@H]1CNCC[C@H]1N	·	–	·	·	·	–
Clc1cccc(-c2ccc(C=Nc3ccc(N4CCOCC4)cc3)o2)c1	–	–	11µM	–	–	–
Cc1nc(Nc2ccc(C(=O)O)cc2)sc1-c1ccccc1	1.3µM	–	0.17µM	?	?	·
COc1cc(OC)cc(-c2cc3ccc(OC)cc3cn2)c1	?	·	0.27µM	?	?	·
Nc1nc(-c2ccccn2)nc(N)c1Cc1ccccc1F	?	–	15µM	?	–	–
CC(=O)c1cnc2cc(-c3ccccc3)nn2c1C	2.51µM	–	2.39µM	1.41µM	2.24µM	15.8µM
CC1C(=O)NN=C1C(=O)N/N=C\C(Br)=C\c1ccccc1 (stereo not drawn)	2.5µM	–	1.5µM	2.2µM	?	22µM
CCC(=O)Nc1nc2ccc3nc(C)sc3c2s1	?	–	?	4µM	8.2µM	11µM
Cc1ccc2nc3c(cc2c1)c(NC(=O)C(C)(C)C)nn3CC(C)C	–	·	–	–	–	·
Cc1ccc(CCNC(=O)c2ccc3c(c2)nc2n3CCOC2)cc1	·	·	–	·	·	·
O=C(/C=C/c1ccc(-c2ccccc2)cc1)NCc1cccnc1	–	·	7.6µM	–	–	·
COC(=O)c1cc(S(=O)(=O)NCc2ccc(S(N)(=O)=O)cc2)oc1C	–	·	–	–	–	·
COc1ccc(NC(=O)c2cccs2)cc1	?	–	15.1µM	?	?	17.8µM
CCCN(CC(=O)Nc1ccccc1OC)C(=O)c1ccc(S(=O)(=O)Nc2ccccc2)cc1	–	·	–	–	–	·
CCCCS(=O)(=O)c1oc(-c2ccc(F)cc2)nc1S(=O)(=O)c1ccccc1	·	·	–	·	·	–
Cc1ccc(OCc2cc(C(=O)N3CCN(C)C[C@@H]3c3ccccc3)no2)cc1C	2.82µM	·	21.3µM	2.51µM	?	·
COc1ccc(CN2C(=O)/C(=C/c3ccc(-c4ccc(Cl)c(C(=O)O)c4)o3)SC2=S)cc1	–	–	?	–	–	–
SMILES	NPC1 promoter act	KinaseGlo FLuc	FLuc modulator	Rab9 prom act	ELG1 genotox	SMN2 splice enh
COc1ccc(NC(=O)CCCC(=O)c2ccccc2)cc1OC	–	·	–	–	–	·
NNC(=O)c1ccc(CSc2cccc3cccnc23)cc1	–	–	?	–	–	–
COc1cc(/C=N/NC(=O)C2=NNC(=O)C2C)ccc1O (stereo not drawn)	–	·	?	–	–	·
c1ccc(CNc2ccc3c(c2)ncn3C2CCCCC2)nc1	?	–	13µM	?	–	–
COc1ccccc1/C=C/C=N/n1c(-c2ccccn2)n[nH]c1=S	–	·	17µM	?	?	·
CCOC(=O)C1(CCCc2ccccc2)CCN(C(=O)CCOC)CC1	–	·	–	–	–	·

Bioassay records: PubChem, National Center for Advancing Translational Sciences (NCATS)
